Source: PubChem (National Center for Advancing Translational Sciences (NCATS))
D2 ag-1: HTS Assay for Allosteric Agonists of the Human D2 Dopamine Receptor: Primary Screen for Agonists. D(2) dopamine receptor (Homo sapiens), P14416. HEK293 T-REx D2 cells, calcium flux agonist mode. activation, % at 2 µM. 0.53% of 340,000 active;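 active = activation over 3 SD above normal in the single-dose calcium agonist read, cut at about 30% in these data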
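Agonism scored from kinetic calcium signal (1 read/sec, 180 s) following compound pin transfer, after a 10 s baseline. Cells: HEK293 Trex line expressing inducible D2 receptor coupled to calcium, dye-loaded after overnight culture at 30 C.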
B2AR arrestin: qHTS assay of beta-arrestin-biased ligands of beta2-adrenergic receptor. Beta-2 adrenergic receptor (Homo sapiens), P07550. beta-arrestin recruitment to beta2AR, cell-based reporter. Potency, µM (highest dose often 46.1 µM), most hits filed as activators. 0.02% of 330,000 active. AID 492947, 2010; also: nearly all actives have a fitted effect of over 65% in size
Target sequence (P07550 whole entry, looked up): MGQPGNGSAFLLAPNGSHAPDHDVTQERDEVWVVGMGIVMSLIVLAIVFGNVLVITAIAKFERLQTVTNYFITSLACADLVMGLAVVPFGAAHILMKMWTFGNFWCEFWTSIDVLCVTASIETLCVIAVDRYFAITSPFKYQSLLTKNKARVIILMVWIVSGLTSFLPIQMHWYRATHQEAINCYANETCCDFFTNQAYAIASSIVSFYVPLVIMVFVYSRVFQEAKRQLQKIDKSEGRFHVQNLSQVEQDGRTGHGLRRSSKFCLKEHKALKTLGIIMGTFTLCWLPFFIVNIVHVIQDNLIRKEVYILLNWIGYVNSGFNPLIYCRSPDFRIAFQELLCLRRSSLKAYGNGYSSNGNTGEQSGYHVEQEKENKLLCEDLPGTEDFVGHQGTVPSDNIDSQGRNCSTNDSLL
D2 antagonist: HTS Assay for Allosteric Antagonists of the Human D2 Dopamine Receptor: Primary Screen for Antagonists | D(2) dopamine receptor (Homo sapiens), P14416 | HEK293 TREx D2 cells, calcium flux, dopamine EC80 | inhibition, % at 10 µM | 2% of 340,000 active | AID 485344, 2010; in the data active = inhibition above about 30%; inactive = below that, where a call was filed
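Inhibition of EC80 dopamine-driven calcium flux, recorded kinetically, defines activity here; cells are a tetracycline-induced HEK293 T-REx line expressing force-coupled D2.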
D2 PAM-1: HTS Assay for Positive Allosteric Modulators of the Human D2 Dopamine Receptor: Primary Screen for Potentiators | HEK293 T-REx D2, calcium flux, EC20 dopamine potentiation | potentiation, % at 10 µM | 0.34% of 340,000 active | AID 485347, 2010;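 active = potentiation over 3 SD above the plate norm, cut at about 30% in these data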
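Potentiation of an EC20 dopamine calcium response is measured in a force-coupled, tetracycline-inducible Hek293 Trex D2 line. Compound-only kinetic reads over 180 s flag agonists before dopamine addition.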
D2 ag-2: Beta-Arrestin HTS for Positive Allosteric Modulators of the Human D2 Dopamine Receptor: Agonists. DiscoveRx PathHunter D2 beta-arrestin, luminescence, 90 min; 100% = 57 uM dopamine signal. 0.084% of 360,000 active. D(2) dopamine receptor (Homo sapiens), P14416. activation, % (test concentration not listed); in the data active = activation above about 40%; inconclusive = between about 15% and that limit
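DiscoveRx PathHunter D2 beta-arrestin cells (2,100/well) attached overnight, then compound-stimulated 90 min at 37 C in HBSS/10 mM HEPES/0.1% Tween-20 buffer; beta-galactosidase complementation read by luminescence after 1 h at ambient temperature. Dopamine 57 uM final (EC100) as control.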
D2 PAM-2: Beta-Arrestin HTS for Positive Allosteric Modulators of the Human D2 Dopamine Receptor: Potentiators; D(2) dopamine receptor (Homo sapiens), P14416; AID 624464, 2012; 0.23% of 360,000 active; potentiation, % (no concentration beside the values); DiscoveRx D2 beta-arrestin cells, luminescence, 90 min; 100% = 57 uM dopamine signal; in the data active = potentiation above about 50%; inconclusive = mostly about 30% to 49%
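D2 cells co-treated with compound plus 50 nM dopamine (EC20) for 90 min at 37 deg C to detect potentiation. Beta-arrestin recruitment was read as enzyme-fragment luminescence after 1 h at ambient temperature. Full response was set by 57 uM dopamine.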
D3 arrestin ag: qHTS of D3 Dopamine Receptor Agonist: D3 Dopamine Receptor B-arrestin Agonist Confirmatory Assay; Potency, µM (titrated, usually from 76.9 µM), hits mostly activators; AID 720506, 2013; DiscoveRx D3 beta-arrestin cells, luminescence, 90 min; 4% of 2,300 active; shares compounds with D2 ag-1; also: nearly all actives have a fitted effect of over 70% in size
D2 ag-3: qHTS of D3 Dopamine Receptor Agonist: D2 Dopamine Receptor B-arrestin Agonist Counterscreen. shares compounds with D2 ag-1. DiscoveRx PathHunter D2 beta-arrestin, luminescence, 90 min; response scale: percent relative to full dopamine signal. Potency, µM (titrated, usually from 76.9 µM), most hits filed as activators. 5.9% of 2,300 active; also: nearly all actives have a fitted effect of over 70% in size
Large screens that a line does not name were inactive (follow-up assays come after a bar, where shown); ! = not active in a repeat. Hits are enriched below; roughly 2.4% of the tested compounds scored in any of these assays. Unless noted, calls follow the shape of the dose curve; as a rule, active = well fitted activation curve with a large enough effect; inconclusive = small, poorly fitted or top-dose-only effect; inactive = flat fitted curve, though single readings scatter.

OC(COCc1ccccc1)CN1CCN(c2ccccc2)CC1 (centres undefined)	D2 ag-1 86, D2 antagonist 86 | D3 arrestin ag inconclusive | D2 ag-3 inconclusive
COc1ccc(/C=N/NC(=O)CCn2cnc3ccccc32)cc1	none | D3 arrestin ag inactive | D2 ag-3 inactive
COc1cc(CN2CCN(CCCc3ccccc3)CC2CCO)cc(OC)c1 (centres undefined)	D2 ag-1 63.0, D2 antagonist 65.3 | D3 arrestin ag inactive | D2 ag-3 inactive
Cc1cccc(OCC(=O)Nc2ccc3c(c2)nc(CCN2CCN(c4ccccn4)CC2)n3C)c1	D2 antagonist 30.8 | D3 arrestin ag 28.2µM | D2 ag-3 inconclusive
COc1ccc(OC)c(Nc2nc(-c3ccncc3)nc3ccccc23)c1	none
CCCOCC1CC2(CC(C)(c3csc(N)n3)OC2=O)C(=O)O1 (centres undefined)	none
CCOC(=O)Cn1ccc2cc(S(=O)(=O)N3CCCC3)ccc21	none (no result: D2 ag-1, B2AR arrestin, D2 antagonist, D2 PAM-1)
Cc1ccc(NC(=O)Cn2c(=O)nc(-c3ccccc3)c3ccccc32)cc1	none (no result: D2 ag-1, B2AR arrestin, D2 antagonist, D2 ag-2, D2 PAM-2)
CC1(C)Cc2cccc(OCC(O)CN3CCN(c4ccccn4)CC3)c2O1 (centres undefined)	D2 ag-1 72, D2 antagonist 60, D2 ag-2 inconclusive | D3 arrestin ag inconclusive | D2 ag-3 inconclusive
Nc1nc(CN2CCN(c3cccc(Cl)c3)CC2)nc(N2CCCc3ccccc32)n1	D2 ag-1 42.1, D2 antagonist 70.4, D2 ag-2 inconclusive | D3 arrestin ag inactive | D2 ag-3 inconclusive
COc1ccccc1/C=N/OCC(=O)NCc1ccc2c(c1)OCO2	none
CCn1cc(C(=O)N2CCN(Cc3ccc4c(c3)OCO4)CC2)c(=O)c2ccc(C)nc21	D2 ag-1 68.0 | D3 arrestin ag inactive | D2 ag-3 inactive
Cc1c(C)n(C)c2ccc(C(=O)NCCCN3CCN(c4ccc(F)cc4)CC3)cc12	none
COc1cc(CNCCN2CCOCC2)ccc1OCC(=O)NC(C)(C)C	D2 ag-1 34 | D3 arrestin ag inactive | D2 ag-3 inactive
Cc1cc(C2=NNC(=NCCc3ccccc3)SC2)c(C)n1CC1CCCO1 (centres undefined)	none | D3 arrestin ag inactive | D2 ag-3 inactive
c1ccc(OCCOCCOc2ccccc2)cc1	none (no result: D2 ag-1, B2AR arrestin, D2 antagonist, D2 PAM-1)
COc1ccccc1C1(O)CCN(CC(=O)Nc2nc(-c3ccccc3)cs2)CC1	D2 ag-1 32.1 | D3 arrestin ag inactive | D2 ag-3 inactive
O=C(c1ccccc1)N1CCCCCC1	none
O=C(OCCc1cc2ccccc2c(=O)o1)c1ccc(C(F)(F)F)cc1	none | D3 arrestin ag inactive | D2 ag-3 inactive
OCC1(Cc2ccc(Cl)cc2)CCN(Cc2ccccc2F)CC1	none
Oc1c(N=NC(=S)Nc2ccccc2F)c2ccccc2n1Cc1ccc(F)cc1	none
O=C1C2CCCN2C(=O)N1CCCCN1CCN(c2cccc(Cl)c2)CC1 (centres undefined)	D2 ag-1 65.8, D2 antagonist 79.6 | D3 arrestin ag inactive | D2 ag-3 inactive
FC(F)(F)c1cc(-c2ccccc2)nc(NC2CCCC2)n1	D2 ag-1 58.4 | D3 arrestin ag inactive | D2 ag-3 inactive
O=C(C1=C(O)/C(=C/c2ccc(O)cc2)CCC1)C(F)(F)F	none | D3 arrestin ag inactive | D2 ag-3 inactive
CCO/C(C)=C1/SC(=S)NC1=O	none
COCCCNC(=O)Cc1coc2ccc3ccccc3c12	none
c1ccc(CN2CCN(c3ncccn3)CC2)cc1	D2 ag-1 86.3, D2 antagonist 83.6, D2 ag-2 55.5, D2 PAM-2 inconclusive | D3 arrestin ag inconclusive | D2 ag-3 2.51µM
CS(=O)(=O)c1ccc2nc(NC(=O)C3CC(=O)N(c4ccc(F)cc4)C3)sc2c1 (centres undefined)	none
COc1ccc2c(c1)-c1ccccc1S(=O)(=O)N(C)C2	none (no result: D2 ag-1, D2 antagonist, D2 PAM-1, D2 PAM-2)
Cc1cccc(C)c1NS(=O)(=O)c1ccc(-c2ccc(=O)[nH]n2)o1	none
Cc1onc(-c2ccccc2Cl)c1C(=O)N(C)C1CCCCC1	none
COc1ccc(C(=O)N2CCC(C(=O)N3CCN(c4ccc(OC)cc4)CC3)CC2)cc1	none
Cc1ccc(OCc2nc(-c3ccccc3)no2)c(C)c1	none
COC(=O)CN(C)C(=O)CC1C(=O)NCCN1CC(C)(C)C (centres undefined)	D2 ag-1 40 | D3 arrestin ag inactive | D2 ag-3 inactive
COc1cccc(CN2CCN(C3CCN(c4ccccc4C)CC3)CC2CCO)c1 (centres undefined)	D2 ag-1 59.8 | D3 arrestin ag inactive | D2 ag-3 inactive
O=S(=O)(c1ccc(F)cc1)N1CCc2ccccc21	D2 antagonist 36 | D3 arrestin ag inactive | D2 ag-3 inactive
COC(=O)c1ccc(NC(=O)CCN2CCN(c3ccccc3)CC2)cc1	D2 ag-1 53.9, D2 antagonist 50.3, D2 ag-2 inconclusive | D3 arrestin ag inconclusive | D2 ag-3 inconclusive
COc1ccc(NC(=O)COC(=O)CNC(=O)c2cccs2)cc1Cl	none | D3 arrestin ag inactive | D2 ag-3 inactive
CN(CC(=O)Nc1ccc(Cl)c(C(F)(F)F)c1)C(=O)C1CC(=O)N(CCc2ccccc2)C1 (centres undefined)	none | D3 arrestin ag inactive | D2 ag-3 inactive
O=c1cc(CN2CCCCCC2)nc2sccn12	none
c1ccc(CNCC2COc3ccccc3O2)cc1 (centres undefined)	D2 ag-1 64.4, D2 antagonist 61.9 | D3 arrestin ag inactive | D2 ag-3 inactive
